About 83,000 compounds went through this panel and 20% of them were active in at least one assay; those are over-represented in the sample as a whole.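 96-well plates, one dose, 48 hours. Percent growth reported; active if below 10.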 Values without a mark were called inactive. The source made the active and inactive calls.
Key:
Test in all cases: NCI-60 one-dose screen, 48 h (100 = growth as untreated, 0 = no growth, -100 = all killed)
Conditions in all cases: 10 µM unless noted
NCI-H23 lung = system: NCI-H23 lung
NCI-H226 lung = system: NCI-H226 lung
NCI-H322M lung = system: NCI-H322M lung
HOP-62 NSCLC = system: HOP-62 NSCLC
NCI-H460 lung = system: NCI-H460 lung
HOP-92 NSCLC = system: HOP-92 NSCLC
NCI-H522 lung = system: NCI-H522 lung
A549/ATCC NSCLC = system: A549/ATCC NSCLC
786-0 renal = system: 786-0 renal
COLO 205 colon = system: COLO 205 colon

Structure (SMILES)	growth (NCI-H23 lung)	growth (NCI-H226 lung)	growth (NCI-H322M lung)	growth (HOP-62 NSCLC)	growth (NCI-H460 lung)	growth (HOP-92 NSCLC)	growth (NCI-H522 lung)	growth (A549/ATCC NSCLC)	growth (786-0 renal)	growth (COLO 205 colon)
C=C1C(=O)O[C@H]2[C@H]1CC/C(CNC(=O)/C=C/c1ccccc1)=C\CC[C@@]1(C)O[C@@H]21	54.5%	64.8%	71.9%	80.3%	39.7%	-40.9% (active)	-86.8% (active)	46.8%	-64.4% (active)	-64.7% (active)
N#C/C(=C\c1cccc(C#N)c1)c1ccccc1	101%	105%	104%	92.9%	104%	120%	95.6%	88.8%	105%	104%
COc1cc(/C=C/c2cc(O)c(C(C)=O)c(O)c2)cc2c1O[C@]1(C)CC[C@@H](O)C(C)(C)[C@H]1C2	73.6%	89%	76.2%	52.7%	76.3%	95.5%	79%	81.4%	7.29% (active)	94.5%
NCCCCCCNc1cc(-c2cccc(OC(F)(F)F)c2)nc2ccc(N3CCCC3)cc12	0.0621% (active)	81.2%	-13.1% (active)	-33.3% (active)	-91.8% (active)	39.3%	-44.5% (active)	16.6%	-65.2% (active)	-62.1% (active)
CC(=O)Nc1cccc(-c2ccc3c(c2)NC(=O)/C3=C\c2ccc[nH]2)c1	27.8%	52.7%	40.9%	55.3%	21.6%	80.8%	16.6%	40.4%	59%	38.8%
COC(=O)/C=C1\S/C(=N\NC(=O)c2cc3ccc2/C=C\c2ccc(cc2)/C=C\3)N(Cc2ccccc2)C1=O	77.4%	64.8%	93.3%	77.2%	93.7%	75.5%	15.9%	77%	49.6%	72.7%
COc1cc2c(=O)n(CCN)c3c4cc5c(cc4ccc3c2cc1OC)OCO5	14.2%	-66% (active)	-72.1% (active)	-51.2% (active)	-76.5% (active)	49.6%	-7.78% (active)	-76.5% (active)	-79.3% (active)	-0.566% (active)
COc1cc(C2=NN(C(C)=O)C(c3cc(OC)c(OC)c(OC)c3)C2)ccc1O (stereo not given)	29.5%	38.5%	35.2%	32.8%	-6.58% (active)	48.5%	-33.8% (active)	21.7%	17.9%	-17.2% (active)
O=[N+]([O-])CC(c1ccccc1)c1c[nH]c2ccccc12 (stereo not given)	68.5%	63.6%	97.6%	56%	52.6%	75.7%	5.68% (active)	42.4%	70%	54.1%
C=C(C)[C@@H]1CC[C@]2(C(=O)N3CCN(C)CC3)CC[C@]3(C)[C@H](CC[C@@H]4[C@@]5(C)CC[C@H](OCCC#N)C(C)(C)[C@@H]5CC[C@]43C)[C@@H]12	100%	89.4%	103%	108%	98.7%	93%	95.4%	80%	22%	50.3%
CCOC(=O)[C@@H]1CCCN(S(=O)(=O)c2ccc(S(=O)(=O)N(CC)CC)c(F)c2)C1	45.3%	72.6%	90.2%	74.6%	81.2%	67.4%	65.3%	86.2%	70.7%	83.9%
CN(C)c1ccc(Nc2c3ccccc3nc3cc(NC(=O)CCN4CCCC4)ccc23)cc1	-42.5% (active)	-1.19% (active)	-14.6% (active)	-8.55% (active)	-65.5% (active)	-9.52% (active)	-32.8% (active)	-33.5% (active)	-54% (active)	-27.3% (active)
COC(=O)CNC(=O)[C@]12CCC(C)(C)C[C@H]1C1=CC[C@@H]3[C@@]4(C)Cc5c([nH]c6ccccc56)C(C)(C)[C@@H]4CC[C@@]3(C)[C@]1(C)CC2	92.9%	83.5%	91.6%	87.8%	87.7%	101%	80.5%	50.4%	91.6%	87%
O=C(c1nc2ccccc2[nH]1)C1C(c2ccc(Br)cc2)C2CC3CCCC[C@H]3N2[C@@]12C(=O)Nc1cc(Cl)ccc12 (stereo not given in full)	54.5%	51.8%	56.1%	62.4%	16.8%	52.1%	59.1%	33%	42%	21.8%
COc1cc(/C=C\c2cc(OC)c(OC)c(OC)c2)cc(N)c1OC	83.6%	97.8%	81.3%	79.8%	104%	78.4%	58.6%	93.1%	82.3%	104%
C/C(=N\Nc1cc(C)nc2ccc(Br)cc12)c1ccc([N+](=O)[O-])cc1	88.4%	90%	82.7%	76.9%	69.8%	77%	76.6%	78.6%	10%	31.8%
CC(=O)[C@@H]1CC[C@]2(CO)CC[C@]3(C)[C@H](CC[C@@H]4[C@@]5(C)CCCNC(C)(C)[C@@H]5CC[C@]43C)[C@@H]12	94.6%	107%	88.8%	111%	100%	88.7%	91.6%	112%	93.6%	106%
CN1CCN(C(=O)[C@]23CCC(C)(C)C[C@H]2C2=CC[C@@H]4[C@@]5(C)C/C(=C/c6cccnc6)C(=O)C(C)(C)[C@@H]5CC[C@@]4(C)[C@]2(C)CC3)CC1	72.8%	79.7%	96.3%	85.2%	31.9%	40.7%	49.4%	47%	73.7%	42.9%
CCCCCC(=O)Oc1ccc(/C(=C(/C)Cc2ccc(OC)cc2)c2ccc(OCCCN(C)C)cc2)cc1	76.7%	93.3%	92.1%	80.4%	69.6%	73.4%	98.1%	76.1%	58.4%	55.6%
COc1ccc(N2CCN(c3ccc(NC4=C(Cl)C(=O)c5ncccc5C4=O)cc3)CC2)cc1	26.2%	52.8%	46.9%	56.2%	17.6%	85.8%	43.8%	36.1%	80.1%	43%
C=C(C)[C@@H]1CC[C@]2(C(=O)N[C@H](CO)Cc3ccccc3)CC[C@]3(C)[C@H](CC[C@@H]4[C@@]5(C)CCCNC(C)(C)[C@@H]5CC[C@]43C)[C@@H]12	-71.9% (active)	-55.7% (active)	-86% (active)	-86.2% (active)	-86.2% (active)	-88.5% (active)	-79.2% (active)	-83.1% (active)	-90.7% (active)	-83.4% (active)
Cn1cc(-c2csc(-c3c[nH]c4ccccc34)n2)c2ccnc(Cl)c21	86.9%	60.5%	88.9%	119%	74.2%	64%	52.5%	59%	59.1%	46.7%
OCc1cnccc1NCCCCOc1ccc(Oc2ccccc2)cc1	46.6%	70.1%	94.7%	72.1%	69.6%	43%	62.9%	78.3%	56.8%	-10.4% (active)
Cc1cccc(NC(=O)Nc2ccc(-n3cnc4cc(-c5ccc(O)cc5)ccc43)cc2)c1	27.7%	62.6%	69.8%	39.3%	9.07% (active)	81.1%	6.16% (active)	24.9%	36.2%	69.1%
C=CCN1C(=O)/C(=C/C(=O)OC)S/C1=N\NC(=O)c1cc2ccc1/C=C\c1ccc(cc1)/C=C\2	88.2%	87.5%	97.1%	107%	102%	81.4%	60.7%	94.8%	91.2%	110%
C#CCNC(=O)[C@H](Cc1ccccc1)NC(=O)[C@]12CC[C@@H](C(=C)C)[C@@H]1[C@H]1CC[C@@H]3[C@@]4(C)CCC(=O)C(C)(C)[C@@H]4CC[C@@]3(C)[C@]1(C)CC2	70.6%	68.7%	69.9%	77.1%	66.7%	66%	52.6%	53.9%	76%	78.7%
